Publication PMC5540273 (PLoS ONE, 2017)

What was measured:
Conditions in all cases: concentration: 1 μM, replicates: in singlicate; n = 1
INSRR = test system: INSRR
INSR = test system: INSR
IRAK1 = test system: IRAK1
IRAK3 = test system: IRAK3
IRAK4 = test system: IRAK4
ITK = test system: ITK
[1] = test system: JAK1(JH1domain-catalytic)
[2] = test system: JAK1(JH2domain-pseudokinase)
[3] = test system: JAK2(JH1domain-catalytic)
[4] = test system: JAK3(JH1domain-catalytic)
JNK1 = test system: T1, JNK1
T1 construct: gene MAPK8

JNK2 = test system: T2, JNK2
T2 construct: gene MAPK9

JNK3 = test system: T3, JNK3
T3 construct: gene MAPK10

KIT-autoinhibited = test system: KIT-autoinhibited
KIT = test system: KIT
LATS1 = test system: LATS1
LATS2 = test system: LATS2
LCK = test system: LCK
LIMK1 = test system: LIMK1
LIMK2 = test system: LIMK2
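Note: KINOMEscan kinase panel screen.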

Structure (SMILES)	%Inh (INSRR) [%]	%Inh (INSR) [%]	%Inh (IRAK1) [%]	%Inh (IRAK3) [%]	%Inh (IRAK4) [%]	%Inh (ITK) [%]	%Inh [1] [%]	%Inh [2] [%]	%Inh [3] [%]	%Inh [4] [%]	%Inh (JNK1) [%]	%Inh (JNK2) [%]	%Inh (JNK3) [%]	%Inh (KIT-autoinhibited) [%]	%Inh (KIT) [%]	%Inh (LATS1) [%]	%Inh (LATS2) [%]	%Inh (LCK) [%]	%Inh (LIMK1) [%]	%Inh (LIMK2) [%]
CSc1ccc(NC2=C(c3ccccc3Cl)C(=O)NC2=O)cc1 [SB-342411]	0	0	0	0	19	4	0	0	0	48	1	1	0	0	25	5	23	18	0	7
Cn1ccc2ncnc(Nc3ccc(Oc4cccc(Cl)c4)c(Cl)c3)c21	0	16	27	6	27	23	16	0	15	4	8	0	0	0	24	44	0	0	0	6
Nc1nc(-c2ccc3c(N)n[nH]c3c2)cc(N2CCC[C@@H](C(=O)Nc3ccccc3)C2)n1.O=C(O)C(F)(F)F.O=C(O)C(F)(F)F [GSK2288359]	0	9	0	0	0	0	14	23	100	0	0	0	0	4	25	0	16	0	10	7
CNc1nccc(-c2c(-c3ccc(F)cc3)ncn2C2CCN(C)CC2)n1 [SB-222903]	0	5	0	0	0	5	24	5	5	0	0	69	43	0	0	2	0	0	0	0
CC(=O)Nc1n[nH]c2ncc(-c3ccccc3)cc12 [SB-548492]	12	0	0	25	0	0	0	87	15	0	40	17	17	21	67	14	4	30	0	45
COC(=O)c1c(-c2ccccc2)c2cc(Cl)ccc2c(=O)n1Cc1ccc(S(C)(=O)=O)cc1	0	5	11	19	9	21	0	0	5	4	98.8	99.5	99.4	0	56	30	19	13	1	0
CN1CCC(n2cnc(-c3ccc(F)cc3)c2-c2ccnc(NC3CCNCC3)n2)CC1 [SB-229482]	0	0	20	0	4	0	0	0	18	0	71	96	92.4	0	25	0	8	0	0	30
COc1cc2ncnc(Nc3ccc(OCc4ccccc4Br)c(Cl)c3)c2cc1OC.Cl [GI261590]	0	0	32	13	18	12	17	0	0	0	15	10	0	0	3	8	3	57	0	3
CS(=O)(=O)CCNCc1ccc(-c2ccc3ncnc(Nc4ccc(OCc5ccccc5)c(Cl)c4)c3c2)o1.Cl [GW574783]	24	7	0	12	0	0	9	0	14	0	18	4	0	0	10	0	11	30	0	1
COc1cc2c(Nc3cccc(NC(=O)c4ccccc4)c3)ncnc2cc1OCCCN1CCOCC1 [GSK223810]	7	10	0	41	0	9	0	0	4	0	34	58	31	0	93.4	0	0	84	13	7
